# From PubChem BioAssay (NCATS)
# Records with an inconclusive call do not appear. Entries that show only a call come without a potency. Calls of active or inactive are those of the source. Unless noted, the call rests on the fitted dose curve; in most records, active means well fitted curve in the direction sought with a large enough effect; inconclusive means small, poorly fitted or top-dose-only effect, or another doubt; inactive means no such curve, though single readings can be large; an effect the other way counts as inactive or inconclusive.
# Key:
# [1] = qHTS Assay for Identification of Small Molecule Antagonists for NFkB Signaling Pathway. (AID 624479; calls by dose curve;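 further: pathway stimulated with TNF alpha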)
# [2] = molecular target: Cytochrome P450 2C9 (Homo sapiens) (UniProt P11712); assay: qHTS Assay for Inhibitors and Substrates of Cytochrome P450 2C9 (AID 883); further: potency means the concentration at half of the fitted maximal effect; nearly all actives have a fitted effect of over 60% in size
# Cytochrome P450 2C9 (Homo sapiens), sequence (P11712 whole entry, looked up): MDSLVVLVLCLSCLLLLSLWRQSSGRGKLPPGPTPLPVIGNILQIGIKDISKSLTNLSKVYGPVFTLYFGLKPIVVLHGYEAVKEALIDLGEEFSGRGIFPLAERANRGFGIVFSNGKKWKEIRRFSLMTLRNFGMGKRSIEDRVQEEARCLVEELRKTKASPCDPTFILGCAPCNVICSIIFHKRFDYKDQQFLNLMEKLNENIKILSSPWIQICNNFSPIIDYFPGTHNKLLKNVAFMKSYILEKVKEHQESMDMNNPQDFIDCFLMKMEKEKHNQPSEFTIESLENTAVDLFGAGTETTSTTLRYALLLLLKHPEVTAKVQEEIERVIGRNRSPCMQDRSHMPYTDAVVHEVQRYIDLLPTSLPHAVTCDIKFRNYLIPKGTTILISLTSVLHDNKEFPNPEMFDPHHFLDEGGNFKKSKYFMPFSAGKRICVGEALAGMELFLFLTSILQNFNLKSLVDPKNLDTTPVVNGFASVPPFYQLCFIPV
# Summary of the method: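 Human CYP2C9 (10nM) hydroxylated Luciferin-H (100uM, at its KM) to luciferin in 25mM KPO4. Compound was preincubated 10 min at 37C, then NADPH regeneration started a 60 min reaction at 37C. Luminescence was read after detection reagent, normalized to 57uM sulphaphenazole.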
# [3] = molecular target: DNA dC->dU-editing enzyme APOBEC-3G (Homo sapiens) (UniProt Q9HC16); assay: qHTS for inhibitors of Vif-A3G interactions: Validation (AID 588379)
# DNA dC->dU-editing enzyme APOBEC-3G (Homo sapiens), sequence (Q9HC16 whole entry, looked up): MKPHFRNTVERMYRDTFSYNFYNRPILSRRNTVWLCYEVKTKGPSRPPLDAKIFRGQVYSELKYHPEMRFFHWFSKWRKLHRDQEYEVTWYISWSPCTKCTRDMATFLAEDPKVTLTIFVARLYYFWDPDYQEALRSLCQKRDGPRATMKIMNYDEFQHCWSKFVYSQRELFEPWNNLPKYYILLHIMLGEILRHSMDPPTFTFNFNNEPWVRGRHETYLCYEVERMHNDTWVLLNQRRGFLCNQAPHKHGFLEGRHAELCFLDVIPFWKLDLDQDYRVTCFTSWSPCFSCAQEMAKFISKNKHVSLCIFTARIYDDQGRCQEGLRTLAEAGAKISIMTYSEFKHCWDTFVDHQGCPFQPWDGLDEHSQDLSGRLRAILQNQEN
# Summary of the method: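 HeLa cells stably expressing Vif and A3G-eYFP, 700 cells/well, incubated overnight at 37 deg C, then exposed to compound overnight at 37 deg C. Inhibition of Vif-mediated degradation read as increased yellow fluorescence (Ex 488/Em 500-530) by laser-scanning cytometry.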
# DFO2036 = assay: qHTS profiling for inhibitors of Plasmodium falciparum proliferation (AID 504749); further: nearly all actives have a fitted effect of over 60% in size; settings: P. falciparum in erythrocytes, SYBR Green DNA, 72 h; series mostly up to 28.7 µM
# Summary of the method: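 Parasite proliferation within erythrocytes, 72 h exposure. Endpoint: SYBR Green I fluorescence after overnight lysis at room temperature. Controls: 0.29 uM artemisinin, DMSO.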
structure (smiles),measurement,setting,value
CC12CCC3C(CCC4=C(O)C(=O)CCC43C)C1CCC2=O (centres undefined),outcome,[1],inactive
COc1cc(C=C(C#N)C#N)cc(O)c1O,Potency,[2],2510 nM (active)
CC[C@@H](CO)NC(=O)[C@H]1C=C2c3cccc4c3c(cn4C)C[C@H]2N(C)C1,outcome,[3],inactive
CCCC[N+]1(C)C2CC(OC(=O)C(CO)c3ccccc3)CC1C1OC12 (centres undefined),Potency,DFO2036,inactive
